Laboratory results published in PubChem BioAssay AID720504 (National Center for Advancing Translational Sciences (NCATS), 2013).
The campaign covered roughly 360,000 compounds. About 10,000 (2.8%) were called active. About 4% were inconclusive and are not listed. The list comes from a sample in which actives are over-represented; it also holds similar structures and randomly drawn compounds. A number with no mark means an inactive call. Calls follow the shape of the dose curve; as a rule, active = well fitted inhibition curve with a large enough effect; inconclusive = small, poorly fitted or top-dose-only effect; inactive = flat fitted curve, though single readings scatter.

biological target: Serine/threonine-protein kinase PLK1 (Homo sapiens) (UniProt P53350); test: qHTS for Inhibitors of PLK1-PDB (polo-like kinase 1 - polo-box domain): Primary Screen; details: Plk1 PBD binding of FITC phosphopeptide, fluorescence polarization; also: nearly all actives have a fitted effect of over 65% in size; as to max response, negative = inhibition: series mostly up to about 57 µM
Sequence (P53350 whole entry, looked up, the tested form may be a part): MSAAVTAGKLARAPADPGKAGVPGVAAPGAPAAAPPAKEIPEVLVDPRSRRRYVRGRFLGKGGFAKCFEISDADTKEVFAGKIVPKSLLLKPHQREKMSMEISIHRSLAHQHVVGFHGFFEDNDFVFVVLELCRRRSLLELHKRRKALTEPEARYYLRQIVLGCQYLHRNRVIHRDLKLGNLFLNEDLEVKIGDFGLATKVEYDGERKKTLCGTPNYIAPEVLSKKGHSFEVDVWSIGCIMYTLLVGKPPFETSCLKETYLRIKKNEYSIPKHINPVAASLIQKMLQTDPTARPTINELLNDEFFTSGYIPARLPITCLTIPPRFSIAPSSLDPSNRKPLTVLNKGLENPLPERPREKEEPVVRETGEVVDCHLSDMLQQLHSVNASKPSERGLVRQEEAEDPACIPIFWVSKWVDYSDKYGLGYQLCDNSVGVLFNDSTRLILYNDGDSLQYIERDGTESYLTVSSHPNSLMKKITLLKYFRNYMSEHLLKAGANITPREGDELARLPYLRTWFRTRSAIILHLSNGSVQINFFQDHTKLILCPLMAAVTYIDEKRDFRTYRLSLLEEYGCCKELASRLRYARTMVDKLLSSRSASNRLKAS
Text: The polo-like kinase 1 (Plk1) is a member of a conserved subfamily of serine / threonine protein kinases that plays a pivotal roles in cell proliferation. It has a C-terminal non-catalytic region called the polo-box domain (PBD) that plays a crucial role in the subcellular localization of the Plk1. […] Furthermore, depletion of the overexpressed Plk1 by RNAi efficiently induces apoptotic cell death in cancer and reduces tumor growth in mouse xenograft models. Thus, targeting Plk1 is an appealing strategy for anti-cancer therapy. Therefore, this project aimed to screen the Molecular Libraries Small Molecule Repository (MLSMR) using a novel approach to find inhibitors that target the Plk1 PBD instead of the conventional N-terminal catalytic domain. This project employed a fluorescence polarization (FP) assay using a FITC-conjugated phospho-9-mer (p-9-mer) peptide and purified human Plk1 PBD protein. The identified small molecule inhibitors of Plk1 PBD can then further be developed into useful tools for biomedical and clinical research that complements or replaces current relevant disease therapy. NIH Chemical Genomics Center [NCGC] NIH Molecular Libraries Probe Centers Network [MLPCN] MLPCN Grant: MH100728 Assay Submitter (PI): Kyung Lee, NCI
Four microliter of 25 nM FITC-p-9-mer + 60 nM Plk1 PBD in buffer solution (final concentrations 25 nM and 60 nM respectively) or 4 uL of 25 nM FITC-p-9-mer (final concentration 25 nM) in buffer will be dispensed into a 1,536 Greiner medium-binding black solid plate. Small molecules at final concentrations of 18 nM to 57 uM and positive control phospho-9-mer (sequence: Ac-PPLHSpTAI-NH2) at final concentrations 26 nM to 57 uM and phospho-13-mer (sequence: Ac-[…]pTAI-NH2) at final concentrations of 1 nM to 2.3 uM will be pin-transferred (23 nL) to the plate via a Kalypsys pin-tool robotics equipped with a 1,536-pin array. The reaction plate will be centrifuged for 1 min at 1000 rpm and incubated at room temperature for 10 min. The FITC fluorescence signals will be read using the PerkinElmer ViewLux plate reader at 480 / 20 nm excitation and 540 / 20 nm S and P polarization emission wavelengths. Reagent bottles will be kept submerged into 4 °C recirculating chiller bath and all liquid lines will be covered with aluminum foil to minimize degradation. Library plates will be screened starting from the lowest to the highest concentrations to minimize compound carryover. Vehicle only plates, with DMSO being pin-transferred instead of compound solutions, will be included regularly throughout the screen to record any systematic shifts in assay signal.
% is scaled to controls: 0 for no effect and ±100 for the full control effect; potency is read from the fitted curve at half-maximal effect.

| Structure (SMILES) | max response, negative = inhibition | Potency |
| --- | --- | --- |
| O=C(O)CCn1cc(C=C2C(=O)NC(=S)NC2=O)c(-c2cccc(Br)c2)n1 |  | 4.74 µM (active) |
| Cc1cc(=O)oc2c(C)c(OCC(=O)N3CCN(Cc4ccc5c(c4)OCO5)CC3)ccc12 | -7.37% |  |
| CC(C)N(CC#CCC1(O)c2ccccc2-c2ccccc21)C(C)C | 4.02% |  |
| O=C(Nc1cccc(OC(=O)N2CCCCC2)c1)N1CCOCC1 | -15.9% |  |
| CCOc1ccc(C2SCC(=O)Nc3c2c(C)nn3C2CCOC(C)(C)C2)cc1 (stereo unspecified) | -3.25% |  |
| COC(=O)C[C@H]1CC[C@H]2NC[C@@H](O)COC[C@@H]2O1 | -11.8% |  |
| O=c1[nH]c(O)c(C=Nc2cc(F)cc(F)c2)c(=O)[nH]1 | -3.46% |  |
| CCN1C(=O)C(=Cc2c(C)n(CC(=O)NCC3CCCO3)c3ccccc23)C(=O)N(CC)C1=S (stereo unspecified) |  | 1.06 µM (active) |
| CC(C)(C)c1ccc(OC(=O)N2CCCCC2)cc1 |  | 23.8 µM (active) |
| C/C=C/CC1(CC)C(=O)NC(=S)NC1=O | -7.94% |  |
| COc1cccc(C(c2nnnn2-c2ccc3c(c2)OCCO3)N2CCC3(CC2)C(=O)NCN3c2ccccc2)c1OC (stereo unspecified) | -7.89% |  |
| CCc1cccc2c(C#N)cn(CC(=O)N3CCOCC3)c12 | -5.32% |  |
| CN1CCN(C(=O)COc2ccc(C(C)(C)C)cc2Br)CC1 | -4.1% |  |
| COc1ccc(-c2nn(CCC#N)cc2C(=O)O)cc1 | -2.51% |  |
| O=c1[nH]c2ccccc2n1C1CCN(C(c2ccnc3ccccc23)c2nnnn2Cc2ccccc2)CC1 (stereo unspecified) | 3% |  |
| CC(CC(C#N)(c1ccccc1)c1ccccc1)N1CCCCC1 (stereo unspecified) | -6.42% |  |
| Cc1ccc2c(c1)=C/C(=C\c1c(O)[nH]c(=O)[nH]c1=O)C(=O)N=2 |  | 11.9 µM (active) |
| CCOP(=O)(OCC)C(NC(=O)NC)C(N)=O (stereo unspecified) | 0.136% |  |
| CN1CCC(OC(=O)c2cccc(F)c2)CC1 | -15.3% |  |
| COc1ccccc1NC(=O)N1C[C@@H]2C[C@@H](C1)c1cccc(=O)n1C2 | -7.73% |  |
| Cn1c(C(=O)N2CCC(C(=O)N3CCC4(CC3)OCCO4)CC2)cc2sccc21 | -6.93% |  |
| CC12CCC3C(CCC4CC(=O)CCC43C)C1CC(=NO)C2=O (stereo unspecified) | 6.72% |  |
| c1ccc(Cc2nn3c(Cn4cnc5ccccc54)nnc3s2)cc1 |  | 11.9 µM (active) |

| Structure (SMILES) | max response, negative = inhibition | Potency |
| --- | --- | --- |
| COc1ccc(NC(=O)N2Cc3ccccc3-n3nncc3C2)cc1 | -7.51% |  |
| COC(=O)C1=C(c2ccc(-c3ccccc3)c(F)c2)C[C@@H]2CC[C@H]1N2C(=O)NCc1ccc(F)cc1 | -10.9% |  |
| C=C(C)C1(CCCC)C(=O)NC(=S)NC1=O | 0.58% |  |
| CC(=NCc1ccc2c(c1)OCO2)c1c(O)[nH]c(=O)[nH]c1=O | -14.7% |  |
| COc1ccc(CCn2c(O)c(C=NCCCn3ccnc3)c(=O)[nH]c2=O)cc1OC | -4.17% |  |
| Cc1noc(C)c1CSc1nc2cc(S(=O)(=O)N3CCOCC3)ccc2o1 |  | 21.2 µM (active) |
| COc1ccccc1N=Nc1c(O)[nH]c(=S)[nH]c1=O | 13.3% |  |
| O=C(NC(=S)N1C[C@H]2C[C@H](C1)c1cccc(=O)n1C2)c1ccc(F)cc1 | -8.97% |  |
| O=c1[nH]c(=S)[nH]c(O)c1/C=C1\C=Nc2ccccc21 |  | 1.19 µM (active) |
| CCOC(=O)C1SC2(C(F)(F)C(F)F)CC1(O)c1c(c(OC)c3occc3c1OC)O2 (stereo unspecified) | 0.906% |  |
| C=CC12CN(C)[C@@H]3C4CO[C@H](C[C@H]41)[C@]1(C(=O)Nc4ccccc41)[C@@H]32 (stereo partly specified) | -7.71% |  |
| CCCC[N+]1(C)C2CC(OC(=O)C(CO)c3ccccc3)CC1C1OC12 (stereo unspecified) | -0.372% |  |
| O=C(c1cc(S(=O)(=O)N2CCOCC2)ccc1F)N1CCC2(CC1)OCCO2 | -4.68% |  |
| CC=C(C)C(=O)OC1CCN2CC=C(COC(=O)C(O)(C(C)OC)C(C)(C)O)C12 (stereo unspecified) | -10.3% |  |
| C[C@]12CCCCC1=CC(=O)C1C2CC[C@@]2(C)C1C[C@@H](F)[C@@H]2O (stereo partly specified) | 2.07% |  |
| COc1ccc(-n2nnnc2C(c2cccc3ccccc23)N2CCC(n3c(=O)[nH]c4ccccc43)CC2)cc1 (stereo unspecified) | -4.82% |  |
| CCCCCCCCCCCCn1ccc(=N)cc1 | -4.33% |  |
| O=c1c2ccccc2[nH]c(=S)n1-c1cccc(Cl)c1 | -18.6% |  |
| CC[N+](CC)(CC)CCCCCCCCCC[N+](CC)(CC)CC | 3.96% |  |
| N=c1ccccn1Cc1ccccc1 | -5.72% |  |
| C[N+]12CN3CN(CN(C3)C1)C2 | -1.32% |  |
| O=C1NC(=O)N(CCc2ccc(F)cc2)C(=O)/C1=C/C=C/c1ccccc1 |  | 0.532 µM (active) |
| Cc1cccc(NC(=O)OC2CN3CCC2CC3)c1 (stereo unspecified) | 3.5% |  |
